PubChem BioAssay (NCATS)
Several values for one entry are separate records, joined by “and”; a condition that tells them apart may be missing. Equal values may be shown once. Results filed as inconclusive are left out. Activity calls are given as the source filed them. Unless noted, calls follow the shape of the dose curve; as a rule, active = well fitted curve in the direction sought with a large enough effect; inconclusive = small, poorly fitted or top-dose-only effect, or another doubt; inactive = no such curve, though single readings can be large; an effect the other way counts as inactive or inconclusive.

Tests used:
[1] = AP1 Signaling Pathway (AID 357; active = well fitted curve in either direction with a large enough effect, not every such curve was filed as active;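 also: ME-180 reporter cells stimulated with EGF at its EC50 level; % is scaled to controls: 0 for no effect and ±100 for the full control effect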); settings: ME-180 AP-1-bla reporter, EGF-induced, beta-lactamase ratio, 5 h; at 7.69 µM (top of the series) unless noted
In short: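 Modulation of EGF-driven AP-1 transcription was assessed with a beta-lactamase reporter in ME-180 cells. Compound and EC50 EGF were co-incubated 5 hours at 37 °C before 2.5-hour CCF4 loading at room temperature and dual-emission reading.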

[2] = target: Cytochrome P450 1A2 (Homo sapiens) (UniProt P05177); experiment: p450-cyp1a2 (AID 410; calls by dose curve; also: potency is read from the fitted curve at half-maximal effect;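 as to activity change, negative = inhibition: -100% = full effect of reference inhibitor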)
Chain of Cytochrome P450 1A2 (Homo sapiens) (P05177 whole entry, looked up): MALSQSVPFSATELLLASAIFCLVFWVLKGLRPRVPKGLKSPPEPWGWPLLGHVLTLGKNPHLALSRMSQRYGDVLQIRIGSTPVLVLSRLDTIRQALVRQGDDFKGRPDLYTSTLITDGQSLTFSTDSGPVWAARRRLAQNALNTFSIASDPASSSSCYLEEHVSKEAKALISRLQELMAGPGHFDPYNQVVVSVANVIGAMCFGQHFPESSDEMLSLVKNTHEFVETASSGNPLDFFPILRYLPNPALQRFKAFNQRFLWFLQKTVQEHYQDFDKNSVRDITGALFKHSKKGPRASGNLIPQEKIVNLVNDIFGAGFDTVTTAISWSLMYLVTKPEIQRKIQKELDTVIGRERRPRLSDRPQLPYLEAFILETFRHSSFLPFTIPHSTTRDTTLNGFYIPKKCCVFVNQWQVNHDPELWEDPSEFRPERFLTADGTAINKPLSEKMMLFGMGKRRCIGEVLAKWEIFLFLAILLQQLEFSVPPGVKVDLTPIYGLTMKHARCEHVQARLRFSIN
In short: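 O-Demethylation of luciferin 6' methyl ether by human CYP1A2 is monitored as luciferase luminescence. Substrate sits at Km (100uM); enzyme is 20nM. Values are scaled to 57 uM furafylline as maximal inhibition.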

[3] = NFAT Signaling Pathway (AID 444; active = well fitted curve in either direction with a large enough effect, not every such curve was filed as active;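 also: carbachol stimulus at about its EC50 of 1 µM final; % is scaled to controls: 0 for no effect and ±100 for the full control effect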); settings: Jurkat NFAT-bla M1, carbachol, beta-lactamase ratio, 5 h; at 7.69 µM (top of the series) unless noted
In short: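 Jurkat cells carrying an NFAT-driven β-lactamase reporter and co-transfected muscarinic M1 receptor were treated with compound plus carbachol (1 uM final, an EC50 level) for 5 h at 37 °C. CCF4 loading followed for 1 h at RT; 460/530 nm ratio gave %activity.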

[4] = Stat Signaling Pathway (AID 446; active = well fitted curve in either direction with a large enough effect, not every such curve was filed as active;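 also: ME-180 cervical cancer cells given 40 pM IL-6 alongside compound; SIE-controlled beta-lactamase reporter measured as 460/530 nm FRET emission ratio; % is scaled to controls: 0 for no effect and ±100 for the full control effect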); settings: ME-180 (cervical carcinoma) SIE beta-lactamase reporter, IL-6 stimulated, 5 h; at 7.69 µM (top of the series) unless noted
In short: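 Normalization used AC90 stimulation (300 pM IL-6) and AC90 inhibition (125 nM pan-JAK inhibitor at 40 pM IL-6). The underlying signal is SIE-driven beta-lactamase in ME-180 cells after 5 h IL-6 exposure with compound.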

[5] = target: Mitogen-activated protein kinase 10 (Mus musculus) (UniProt Q61831); experiment: JNK3 AlphaScreen Assay (AID 530; active = well fitted curve in either direction with a large enough effect, not every such curve was filed as active;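 also: kinase came from lysate of stimulated human HepG2 cells; signal reports phosphorylation of biotinylated GST-cJun 1-79 at Ser73 with 10 µM ATP; % is scaled to controls: 0 for no effect and ±100 for the full control effect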)
In short: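 Phosphorylation of biotinylated GST-cJun(1-79) at Ser73 is measured by AlphaScreen proximity luminescence. Enzyme is JNK3 in HepG2 lysates activated with interleukin-1beta and tumor necrosis factor alpha; ATP is 10 uM final.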

[6] = target: Guanine nucleotide-binding protein G(i) subunit alpha-1 (Homo sapiens) (UniProt P63096); experiment: qHTS Assay for Inhibitors of RGS12 GoLoco Motif Activity (Green Fluorophore) (AID 879);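 also: 0% = labeled peptide with Gαi1 and full inhibition = labeled peptide alone without protein; negative values mean loss of peptide binding seen as reduced polarization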
Chain of Guanine nucleotide-binding protein G(i) subunit alpha-1 (Homo sapiens) (P63096 whole entry, looked up): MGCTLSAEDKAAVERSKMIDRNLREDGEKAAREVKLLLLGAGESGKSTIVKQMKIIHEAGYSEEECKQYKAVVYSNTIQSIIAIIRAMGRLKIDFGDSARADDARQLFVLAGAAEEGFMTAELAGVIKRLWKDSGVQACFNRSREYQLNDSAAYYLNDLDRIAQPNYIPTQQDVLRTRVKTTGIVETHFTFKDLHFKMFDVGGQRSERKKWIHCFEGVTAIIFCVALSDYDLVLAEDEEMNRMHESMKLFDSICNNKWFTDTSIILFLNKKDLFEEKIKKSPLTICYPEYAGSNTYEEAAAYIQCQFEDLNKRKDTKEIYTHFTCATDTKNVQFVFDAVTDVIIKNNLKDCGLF
In short: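 A drop in FITC polarization marked displacement of the FITC-tagged RGS12 GoLoco peptide (10 nM) from Gαi1 (50 nM). Compounds were incubated 10 min at room temperature in Tris pH 7.5 buffer containing 150 mM NaCl, 0.1 mM GDP and 0.05% NP40; unlabeled peptide titration served as control.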

[7] = qHTS Assay for Identification of Small Molecule Antagonists for NFkB Signaling Pathway (AID 895; active = well fitted inhibition curve with a large enough effect in the signal ratio, with a control signal flat, not every such curve was filed as active; the % refers to the signal ratio; also: potency is read from the fitted curve at half-maximal effect)
In short: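 NFkB-bla ME-180 cervical carcinoma cells with beta-lactamase reporter under NFkB response element; compounds added, then TNF alpha at 10 pM final (EC50), 5 h at 37 C. LiveBLAzer substrate 2 h, room temperature; emission 460/530 nm at 405 nm excitation.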

[8] = target: Cytochrome P450 2C19 (Homo sapiens) (UniProt P33261); experiment: qHTS Assay for Inhibitors and Substrates of Cytochrome P450 2C19 (AID 899); also: % is scaled to controls: 0 for no effect and ±100 for the full control effect; nearly all actives have a fitted effect of over 60% in size
In short: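 NADPH-dependent conversion of Luciferin-H EGE (10uM, at KM) by 5nM enzyme in 50mM KPO4, 60 min at 37C following 10 min compound preincubation. Stopped with luciferin detection buffer; luminescence read after 20 min.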

[9] = qHTS Assay for Identification of Small Molecule Agonists for Thrombopoietin (TPO) Signaling Pathway (AID 917); also: % is scaled to controls: 0 for no effect and ±100 for the full control effect
In short: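 Cell-based luciferase reporter screen. Mouse Ba/F3 line stably expressing human TPO receptor; IL-3 removed overnight before plating. Co-treatment with compound and EC50 TPO (26 pM), 24 hrs at 37 C, then luminescence.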

[10] = target: Muscarinic acetylcholine receptor M1 (Rattus norvegicus) (UniProt P08482); experiment: qHTS Assay for Antagonists of Acetylcholine Muscarinic M1 Receptor: Measurement of IP-One Response (AID 944); also: nearly all actives have a fitted effect of over 75% in size
Chain of Muscarinic acetylcholine receptor M1 (Rattus norvegicus) (P08482 whole entry, looked up): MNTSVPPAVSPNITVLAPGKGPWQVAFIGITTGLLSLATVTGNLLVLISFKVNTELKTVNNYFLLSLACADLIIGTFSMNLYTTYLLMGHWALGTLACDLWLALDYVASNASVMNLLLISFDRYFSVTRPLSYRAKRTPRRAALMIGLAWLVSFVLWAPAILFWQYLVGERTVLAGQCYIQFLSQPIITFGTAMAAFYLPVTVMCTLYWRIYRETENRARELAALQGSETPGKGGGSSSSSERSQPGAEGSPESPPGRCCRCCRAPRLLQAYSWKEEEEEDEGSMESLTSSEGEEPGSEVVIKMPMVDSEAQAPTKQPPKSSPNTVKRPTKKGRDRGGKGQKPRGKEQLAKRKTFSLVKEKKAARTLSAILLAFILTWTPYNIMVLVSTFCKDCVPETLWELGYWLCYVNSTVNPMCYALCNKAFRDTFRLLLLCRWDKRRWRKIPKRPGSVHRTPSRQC
In short: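 Antagonist mode with rat M1 receptor transfected into CHO cells. Compound is added first for 10 min, carbachol at its EC80 follows for 30 min, and lysis reagents then allow TR-FRET detection of accumulated IP1.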

[11] = target: Pyruvate kinase PKM (Homo sapiens) (UniProt P14618); experiment: qHTS Assay for Activators of Human Muscle Pyruvate Kinase (AID 954; active = well fitted curve in the direction sought with a large enough effect, not every such curve was filed as active;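 also: 0% = uninhibited enzyme and -100% = no enzyme or full thiadiazolimine inhibition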)
Chain of Pyruvate kinase PKM (Homo sapiens) (P14618 whole entry, looked up): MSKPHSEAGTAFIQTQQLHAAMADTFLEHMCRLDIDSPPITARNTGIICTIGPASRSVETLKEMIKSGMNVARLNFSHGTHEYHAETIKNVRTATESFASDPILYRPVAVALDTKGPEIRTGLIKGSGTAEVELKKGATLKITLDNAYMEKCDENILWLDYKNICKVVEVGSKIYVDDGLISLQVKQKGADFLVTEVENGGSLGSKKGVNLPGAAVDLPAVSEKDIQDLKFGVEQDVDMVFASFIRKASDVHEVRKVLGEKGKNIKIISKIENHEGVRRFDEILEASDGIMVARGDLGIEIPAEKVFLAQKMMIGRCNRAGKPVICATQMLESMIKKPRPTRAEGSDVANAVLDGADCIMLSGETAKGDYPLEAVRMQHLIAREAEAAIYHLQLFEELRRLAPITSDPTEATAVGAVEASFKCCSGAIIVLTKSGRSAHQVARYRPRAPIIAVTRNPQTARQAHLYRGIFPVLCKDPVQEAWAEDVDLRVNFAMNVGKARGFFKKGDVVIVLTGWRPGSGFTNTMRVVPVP
In short: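 Compound pinned into substrate mix (0.5 mM PEP, 0.1 mM ADP), then 0.1 nM PKM2 added; 1 h, RT. Stop/detection luciferase reagent added, luminescence read. Normalized to no-inhibition and no-enzyme or reference-inhibitor controls.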

[12] = target: Alpha-galactosidase A (Homo sapiens) (UniProt P06280); experiment: Counterscreen for Glucocerebrosidase Inhibitors: qHTS Assay for Human alpha-Galactosidase at pH 4.5 (AID 992); also: 0% is about no effect
Chain of Alpha-galactosidase A (Homo sapiens) (P06280 whole entry, looked up): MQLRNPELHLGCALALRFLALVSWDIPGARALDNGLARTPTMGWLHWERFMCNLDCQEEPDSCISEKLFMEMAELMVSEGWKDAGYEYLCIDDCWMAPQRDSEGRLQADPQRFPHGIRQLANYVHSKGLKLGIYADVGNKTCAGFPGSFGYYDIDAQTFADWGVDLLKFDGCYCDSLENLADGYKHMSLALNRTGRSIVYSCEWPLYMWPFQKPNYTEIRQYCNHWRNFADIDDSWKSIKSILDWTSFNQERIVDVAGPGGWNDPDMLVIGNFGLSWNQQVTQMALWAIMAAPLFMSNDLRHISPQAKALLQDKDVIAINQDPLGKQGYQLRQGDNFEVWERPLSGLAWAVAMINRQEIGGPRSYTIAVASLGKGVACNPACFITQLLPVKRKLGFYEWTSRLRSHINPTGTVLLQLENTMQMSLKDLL
In short: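 Steps: enzyme (2 nM final), then compound across 0.7 nM to 77 uM, then 80 uM fluorogenic galactopyranoside substrate; incubate 20 min at room temperature; quench at pH 10; measure fluorescence at 365/440 nm.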

[13] = target: Glucocorticoid receptor (Homo sapiens) (UniProt P04150); experiment: GR-GFP Redistribution (AID 450;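 active = compounds whose dose series gives a full or clear partial fitted curve of increased nuclear translocation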; also: potency is read from the fitted curve at half-maximal effect); settings: U2OS GR-GFP nuclear translocation, laser cytometry, 2 h
Chain of Glucocorticoid receptor (Homo sapiens) (P04150 whole entry, looked up, the tested form may be a part): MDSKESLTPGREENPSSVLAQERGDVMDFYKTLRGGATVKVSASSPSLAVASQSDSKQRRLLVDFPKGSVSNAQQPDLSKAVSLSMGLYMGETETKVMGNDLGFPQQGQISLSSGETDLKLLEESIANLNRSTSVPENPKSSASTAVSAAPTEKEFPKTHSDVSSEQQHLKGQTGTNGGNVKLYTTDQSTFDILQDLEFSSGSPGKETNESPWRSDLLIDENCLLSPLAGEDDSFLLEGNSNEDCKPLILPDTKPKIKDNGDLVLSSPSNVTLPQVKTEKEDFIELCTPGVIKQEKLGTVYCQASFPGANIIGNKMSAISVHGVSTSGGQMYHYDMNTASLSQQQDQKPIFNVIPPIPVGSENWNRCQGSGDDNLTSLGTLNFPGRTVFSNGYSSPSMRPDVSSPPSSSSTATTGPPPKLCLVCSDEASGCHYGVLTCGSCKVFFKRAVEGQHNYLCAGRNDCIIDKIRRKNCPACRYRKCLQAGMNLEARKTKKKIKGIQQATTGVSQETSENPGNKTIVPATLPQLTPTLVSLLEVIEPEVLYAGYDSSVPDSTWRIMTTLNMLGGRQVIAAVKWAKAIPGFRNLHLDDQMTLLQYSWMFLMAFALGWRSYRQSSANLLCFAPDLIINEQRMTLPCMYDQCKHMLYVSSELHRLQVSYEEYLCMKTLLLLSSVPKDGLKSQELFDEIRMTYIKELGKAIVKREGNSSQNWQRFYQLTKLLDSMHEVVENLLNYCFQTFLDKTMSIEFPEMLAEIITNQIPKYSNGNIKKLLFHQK

[14] = target: Glucocorticoid receptor (Homo sapiens) (UniProt P04150); experiment: GR-EFC Redistribution (AID 451; calls by dose curve; also: potency is read from the fitted curve at half-maximal effect); settings: CHO-K1 GR-EFC translocation, beta-gal luminescence, 2 h
In short: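 CHO-K1 cells stably expressing nuclear-localized β-gal enzyme acceptor and GR fused C-terminally to the enzyme donor fragment; ligand-driven nuclear translocation restores β-gal by complementation. Compounds titrated up to 46 uM final, 2 h at 37 °C; luminescence read.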

[15] = target: 3',5'-cyclic-AMP phosphodiesterase 4B (Homo sapiens) (UniProt Q07343); experiment: qHTS Assay for Inhibitors of PDE-IV (AID 607; active = well fitted activation curve with a large enough effect in the main read-out, with a control signal flat, not every such curve was filed as active; also: % of control where 0% means no effect)
Chain of 3',5'-cyclic-AMP phosphodiesterase 4B (Homo sapiens) (Q07343 whole entry, looked up): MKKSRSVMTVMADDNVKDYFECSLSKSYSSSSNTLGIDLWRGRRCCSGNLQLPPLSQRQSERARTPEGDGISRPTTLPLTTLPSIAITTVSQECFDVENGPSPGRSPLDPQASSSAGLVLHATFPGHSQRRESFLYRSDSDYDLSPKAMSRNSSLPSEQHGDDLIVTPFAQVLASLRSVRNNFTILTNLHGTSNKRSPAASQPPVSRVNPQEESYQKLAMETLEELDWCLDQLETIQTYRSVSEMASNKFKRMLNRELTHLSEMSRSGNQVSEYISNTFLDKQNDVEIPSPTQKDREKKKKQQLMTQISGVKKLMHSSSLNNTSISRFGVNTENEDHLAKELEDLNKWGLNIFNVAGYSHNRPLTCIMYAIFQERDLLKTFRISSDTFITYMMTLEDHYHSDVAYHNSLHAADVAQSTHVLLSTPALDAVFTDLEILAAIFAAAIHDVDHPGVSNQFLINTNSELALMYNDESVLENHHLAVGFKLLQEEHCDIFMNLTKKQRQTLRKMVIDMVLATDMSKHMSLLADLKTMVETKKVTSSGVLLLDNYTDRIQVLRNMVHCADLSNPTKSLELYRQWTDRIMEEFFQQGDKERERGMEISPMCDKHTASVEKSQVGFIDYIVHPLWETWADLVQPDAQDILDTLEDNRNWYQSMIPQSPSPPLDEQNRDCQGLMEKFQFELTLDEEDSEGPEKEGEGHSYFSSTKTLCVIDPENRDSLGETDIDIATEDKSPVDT
In short: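 HEK293 ACTOne cells with CNG channel (1000/well), endogenous PDE4; membrane potential dye, compounds up to 22.9 uM final. Fluorescence Ex 535/Em 590; RO 20-1724 (100 uM final) as reference.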

[16] = target: Muscarinic acetylcholine receptor M1 (Rattus norvegicus) (UniProt P08482); experiment: qHTS Assay for Antagonists of Acetylcholine Muscarinic M1 Receptor: Kinetic Measurement of Intracellular Calcium Response (AID 943);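 also: Fluo-4 calcium signal as peak divided by basal fluorescence over 4 min; nearly all actives have a fitted effect of over 75% in size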
In short: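 Antagonism is measured as inhibition of the carbachol-evoked calcium rise in CHO cells transfected with rat M1. Cells are dye-loaded, exposed to compound for 10 min, then stimulated with 100 nM carbachol (EC80).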

[17] = target: alpha-glucosidase (Oryza sativa, rice) (UniProt Q653V4); experiment: Counterscreen for Glucocerebrosidase Inhibitors: qHTS Assay for Rice alpha-Glucosidase at pH 5.0 (AID 997);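 also: 0% = full activity with enzyme and -100% = basal without enzyme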
In short: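 Endpoint fluorogenic assay at pH 5.0: compounds (0.7 nM to 77 uM) titrated against 4 nM rice enzyme and 400 uM 4-MU-alpha-glucoside for 20 min at room temperature; NaOH/glycine stop, read ex 365/em 440 nm, Hill-fitted AC50.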

[18] = target: Cytochrome P450 3A4 (Homo sapiens) (UniProt P08684); experiment: qHTS Assay for Activators of Cytochrome P450 3A4 (AID 885); also: nearly all actives have a fitted effect of over 65% in size
Chain of Cytochrome P450 3A4 (Homo sapiens) (P08684 whole entry, looked up): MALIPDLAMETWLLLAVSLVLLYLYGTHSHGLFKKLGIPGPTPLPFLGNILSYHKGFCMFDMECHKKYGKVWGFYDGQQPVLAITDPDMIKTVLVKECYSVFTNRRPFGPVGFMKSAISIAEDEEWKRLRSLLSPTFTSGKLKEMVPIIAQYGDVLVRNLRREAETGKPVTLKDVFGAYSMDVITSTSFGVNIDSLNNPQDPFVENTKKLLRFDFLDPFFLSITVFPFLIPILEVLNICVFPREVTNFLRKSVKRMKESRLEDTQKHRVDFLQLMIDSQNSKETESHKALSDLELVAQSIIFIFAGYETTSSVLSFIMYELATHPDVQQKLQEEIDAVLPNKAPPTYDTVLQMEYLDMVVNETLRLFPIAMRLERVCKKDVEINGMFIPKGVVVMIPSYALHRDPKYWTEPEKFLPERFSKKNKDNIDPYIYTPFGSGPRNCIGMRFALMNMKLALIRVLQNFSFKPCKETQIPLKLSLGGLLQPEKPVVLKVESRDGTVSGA
In short: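 Human CYP3A4 dealkylates Luciferin-PPXE to luciferin, which luciferase detection converts to light. Substrate was at its KM (25uM), buffer 200mM KPO4, reaction 60 min at RT.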

[19] = target: Cytochrome P450 2C9 (Homo sapiens) (UniProt P11712); experiment: qHTS Assay for Inhibitors and Substrates of Cytochrome P450 2C9 (AID 883); also: nearly all actives have a fitted effect of over 60% in size
Chain of Cytochrome P450 2C9 (Homo sapiens) (P11712 whole entry, looked up): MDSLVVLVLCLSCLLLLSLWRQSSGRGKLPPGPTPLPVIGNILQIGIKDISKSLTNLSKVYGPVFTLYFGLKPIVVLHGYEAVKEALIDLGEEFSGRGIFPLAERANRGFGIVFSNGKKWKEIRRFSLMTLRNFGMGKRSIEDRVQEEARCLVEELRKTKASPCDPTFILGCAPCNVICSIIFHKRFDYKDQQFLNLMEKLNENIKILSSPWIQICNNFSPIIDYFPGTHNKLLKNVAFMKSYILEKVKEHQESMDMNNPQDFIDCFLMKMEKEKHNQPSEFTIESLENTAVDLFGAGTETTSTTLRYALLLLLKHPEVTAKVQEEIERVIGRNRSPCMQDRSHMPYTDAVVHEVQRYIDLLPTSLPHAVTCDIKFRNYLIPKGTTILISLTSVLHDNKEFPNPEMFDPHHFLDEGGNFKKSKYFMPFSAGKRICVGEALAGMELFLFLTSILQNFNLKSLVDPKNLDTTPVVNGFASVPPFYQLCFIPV
In short: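 A luminogenic readout tracked human CYP2C9 (10nM) converting deoxyluciferin (100uM, at KM) in 25mM KPO4 during 60 min at 37C with regenerated NADPH. Values normalized to 57uM sulphaphenazole as complete inhibition.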

C[C@@H](C(=O)O)c1ccc(C[C@@H]2CCCC2=O)cc1
inactive: activity change, negative = inhibition [1] 14.5% [at 38 µM] | Potency [2] | activity change, negative = inhibition [3] 11.1% [at 38 µM] | activity, negative = inhibition [4] 8.58% [at 38 µM] | Potency [5] | outcome [6] | Potency [7] | Potency [8] | outcome [9] | Potency [10] | outcome [11] | outcome [12]

CCCC[S@@](=N)(=O)CC[C@@H](N)C(=O)O
inactive: activity change, negative = inhibition [1] 3.63% [at 38 µM] and -2.23% [at 38 µM] | Potency [2] | activity change, negative = inhibition [3] -1.5% [at 38 µM] and 5.43% [at 38 µM] | Potency [13] > 46 µM | Potency [14] > 46 µM | Potency [5] | Potency [15] | outcome [6] | outcome [9] | Potency [16] | Potency [10] | outcome [11] | outcome [12] | Potency [17]

N=C(N)SCc1cccc2c(=O)cc(-c3ccccc3)oc12
inactive: activity change, negative = inhibition [1] 28% | activity change, negative = inhibition [3] -23% | Potency [13] > 46 µM | Potency [14] > 9.22 µM | Potency [5] | Potency [15] | Potency [18]
active: Potency [2] 0.126 µM

Cc1ccc(C)c(C(=N)c2ccccc2Cc2ccccc2)c1
inactive: activity change, negative = inhibition [1] 1.26% | activity change, negative = inhibition [2] -6.8% [at 2.29 µM] | activity change, negative = inhibition [3] -12.9% | Potency [13] > 46 µM | Potency [5] | Potency [15] | Potency [18]

C=C(C)[C@@H]1CC=C(C(=O)O)CC1
inactive: activity change, negative = inhibition [1] 3.75% [at 38 µM] | Potency [2] | activity change, negative = inhibition [3] -3.51% [at 38 µM] | Potency [13] > 46 µM | Potency [14] > 46 µM | Potency [5] | Potency [15] | outcome [6] | Potency [7] | outcome [9] | Potency [10] | outcome [11] | outcome [12] | Potency [17]

C=C[C@H]1CN2CC[C@@H]1C[C@H]2[C@@H](O)c1ccnc2ccc(OC)cc12
inactive: activity change, negative = inhibition [1] -5.24% [at 17.2 µM] | Potency [2] | activity change, negative = inhibition [3] -13% [at 17.2 µM] | activity, negative = inhibition [4] -9.97% [at 17.2 µM] | Potency [5] | outcome [19]

C=CCN1CCc2c(cc(O)c(O)c2Cl)[C@H](c2ccccc2)C1
inactive: activity change, negative = inhibition [1] -17.1% [at 38 µM] | activity change, negative = inhibition [3] -17.9% [at 38 µM] | Potency [13] > 46 µM | Potency [14] > 46 µM | Potency [5] | outcome [6] | Potency [10] | outcome [11] | outcome [12]
active: Potency [2] 20 µM | Potency [7] 12.6 µM
